This is an account of results in PubChem BioAssay AID2685 (National Center for Advancing Translational Sciences (NCATS), 2010).

Each structure is given as a SMILES string. Among all 320,000 compounds or so, about 2,100 (0.66%) were called active. Not shown: some 53% with an inconclusive outcome. Calls follow the shape of the dose curve; as a rule, active = well fitted inhibition curve with a large enough effect in the signal ratio, with a control signal flat (not every such curve was filed as active); inconclusive = small, poorly fitted or top-dose-only effect, or effect the other way, or a change in a side signal; inactive = flat fitted curve, though single readings scatter; the % refers to the signal ratio. This excerpt belongs to a sample that is enriched for actives.
Potency is read from the fitted curve at half-maximal effect.

This assay is described as follows: qHTS Assay for Lipid Storage Modulators in Drosophila S3 Cells.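 As to cell number change: cells counted by Cell Tracker Red CMTPX staining in the red channel.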 As to lipid storage change, negative = inhibition: % is scaled to controls: 0 for no effect and ±100 for the full control effect. As to conditions: BODIPY lipid droplet fluorescence, 18-24 h, cells fed with added oleic acid; cell number change: measured here: cell count max response; series mostly up to 46.1 µM; lipid storage change, negative = inhibition: at the top concentration. In a few lines:
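Drosophila S3 cells got compounds at several concentrations plus oleic acid (400 uM solution). Laser-scanning cytometry with 488 nm excitation read lipid droplets at 500-530 nm and cells at 575-640 nm. Percent activity was relative to 20 uM Triacsin C.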
A general note: qHTS replaces the single test concentration by a dilution series.
Take `CCCCSCCCNC(=S)Nc1ccccc1C`: the call was inactive and the cell number change was -6.21%.
Regarding `COc1ccc(N(CC(=O)Nc2ccc(OC)cc2OC)S(=O)(=O)c2ccccc2)cc1`, the compound was called inactive and the cell number change amounted to -4.04%.
Take `COc1cccc(CNC(=O)CCC2CCCN(C(=O)c3cc(C)on3)C2)c1` (centres undefined): the “lipid storage change, negative = inhibition” value was 3.38% (inactive) and the cell number change came out at 6.95%.
Regarding `CCc1ccc(-c2cc(C)no2)cc1S(=O)(=O)NCc1ccccc1OC`, the call was inactive and the cell number change is 2.29%.
As to `CCOC(=O)c1c(-c2ccccc2)csc1NC(=O)C1CCCO1` (centres undefined), the “lipid storage change, negative = inhibition” value is -8.83% (inactive) and the cell number change came out at -4.26%.
Take `CCOc1cccc2cc(C(=O)N3CC(C)OC(C)C3)c(=O)oc12` (centres undefined): the “lipid storage change, negative = inhibition” value is 0.754% (inactive) and the cell number change was -8.03%.
Consider `CC(CNC(=O)CN1C(=O)NC2(CCCCC2C)C1=O)c1ccccc1` (centres undefined), for which the “lipid storage change, negative = inhibition” value is 16.9% (inactive) and the cell number change is -0.107%.
As to `CN1C(=O)C(O)(CC(=O)/C=C\c2ccc3c(c2)OCO3)c2ccccc21` (centres undefined), the Potency was 0.366 µM (active) and the cell number change was -43.9%.
Take `O=C1C2C(c3cccc(/C=C/c4ccccc4)c3)CC=CC2C(c2ccc(C(F)(F)F)cc2)N1Cc1ccccc1` (centres undefined): the “lipid storage change, negative = inhibition” value was 9.24% (inactive) and the cell number change was -0.28%.
With `CN(/N=C/c1cc(Cl)ccc1O)C1=NS(=O)(=O)c2ccccc21`, the Potency is 3.66 µM (active) and the cell number change turned out to be 12.6%.
Consider `CCOC(=O)C1CCN(CC(O)COCc2ccc3c(c2)OCO3)CC1` (centres undefined), for which the “lipid storage change, negative = inhibition” value was 6.44% (inactive).
Consider `Cc1ccc(S(=O)(=O)N2CCC(C(=O)Nc3nnc(C4CCCC4)s3)CC2)cc1`, for which the “lipid storage change, negative = inhibition” value was 5.91% (inactive) and the cell number change is 5.99%.
Turning to `O=[N+]([O-])c1cc([N+](=O)[O-])c(N2CCCCCC2)cc1NCCO`, the “lipid storage change, negative = inhibition” value was -14% (inactive) and the cell number change was determined as -19.4%.
In the case of `CCOc1ccc(-n2c(N)c(C(=O)NCc3ccco3)sc2=S)cc1`, the “lipid storage change, negative = inhibition” value was -2.67% (inactive) and the cell number change worked out at 1.94%.
For `CCC(C)Nc1cc(C)c(C#N)c2nc3ccccc3n12` (centres undefined), in that order: 6.81% (inactive) and 5.52%.
Consider `Cc1ccc(C)c(NC(=S)NCc2cccs2)c1`, for which the “lipid storage change, negative = inhibition” value is -0.72% (inactive) and the cell number change is -1.36%.
Regarding `CCN1CCN(S(=O)(=O)c2cccc3nsnc23)CC1`, the “lipid storage change, negative = inhibition” value is -15.7% (inactive) and the cell number change was -12.7%.
For `O=C(CN1C(=O)NC2(CCCCC2)C1=O)Nc1cccc(S(=O)(=O)N2CCOCC2)c1`, in that order: -5.91% (inactive) and -0.223%.
Take `Cc1nccc2[nH]c(=O)c(C(=O)NC3CCCCC3C)cc12` (centres undefined): the compound was classed as inactive and the cell number change is 3.44%.
`Cc1cc(C)cc(N2CC(C)(C)C2=O)c1`: the “lipid storage change, negative = inhibition” value is -16.4% (inactive).
Regarding `O=C1Nc2ccc(S(=O)(=O)N3CCCC3C(=O)O)c3cccc1c23` (centres undefined), the “lipid storage change, negative = inhibition” value was -0.439% (inactive) and the cell number change came to 2.18%.
`COc1ccc(C(=O)OCC(=O)Nc2cc(C)c(C)cc2[N+](=O)[O-])cc1`: the “lipid storage change, negative = inhibition” value was 19.5% (inactive) and the cell number change came out at -12.7%.
Regarding `O=C1c2ccccc2C(=O)N1c1cccnc1`, the Potency was 25.9 µM (active) and the cell number change was -5.37%.
As for `C(C#CCCCCCCCCC[n+]1ccccc1)#CCCCCCCCCC[n+]1ccccc1`, the Potency is 13 µM (active) and the cell number change is 2.42%.
As to `CSc1ccccc1NC(=O)CN(Cc1ccccc1)S(C)(=O)=O`, the result was inactive.
For `O=C(CN(C(=O)c1ccc(Cl)cc1)N1C(=O)C2C3C=CC(C3)C2C1=O)c1cccs1` (centres undefined), the cell number change is -8.51% and the lipid storage change, negative = inhibition was 5.92% [at 9.22 µM] (inactive).
As for `CC1CN(C(=O)c2cccc(S(=O)(=O)N3CCN(c4ccccc4)CC3)c2)CC(C)O1` (centres undefined), the “lipid storage change, negative = inhibition” value was 13.5% (inactive) and the cell number change was 2.24%.
Consider `CN(C)S(=O)(=O)c1cccc(C(=O)NCCNC(=O)c2cccc(S(=O)(=O)N(C)C)c2)c1`, for which the “lipid storage change, negative = inhibition” value is -11.8% (inactive) and the cell number change is -23.4%.
For the compound `CCC(=O)Nc1nc(C)c(-c2csc(Nc3cccc(O)c3)n2)s1`, the Potency was 29.1 µM (active) and the cell number change was determined as -27%.
`NC(=O)c1c(NC(=O)c2ccc(F)cc2Cl)sc2c1CCC2`: the “lipid storage change, negative = inhibition” value is -6.16% (inactive) and the cell number change is 3.89%.
On to `CC1(OC(=O)CCc2ccccc2)C(=O)C=C2C=C(c3ccc(C#N)cc3)N(C3CCCCC3)C=C2C1=O` (centres undefined), for which the “lipid storage change, negative = inhibition” value is 0.672% (inactive) and the cell number change was determined as 20.5%.
As to `CCOc1ccc(NC(N)=O)cc1`, the “lipid storage change, negative = inhibition” value is 11.6% (inactive) and the cell number change was 1.62%.
On to `CCOC(=O)COc1nc2c(c(-c3ccco3)c1C#N)CCc1ccccc1-2`, for which the “lipid storage change, negative = inhibition” value is 2.63% (inactive) and the cell number change was 3.1%.
Regarding `O=C(CSc1cn(Cc2cccc(F)c2)c2ccccc12)NCc1ccc(F)cc1`, the “lipid storage change, negative = inhibition” value is 17% (inactive) and the cell number change came out at 3.63%.
Take `CCCC(=O)Oc1c(S(=O)(=O)c2ccc(C)cc2)c(C)nn1C(C)(C)C`: the “lipid storage change, negative = inhibition” value is -0.57% (inactive) and the cell number change is 23.9%.
In the case of `CN1CCN(NC(=O)Nc2cc(Cl)cc(Cl)c2)CC1`, the Potency was 4.61 µM (active).
Regarding `COc1ccc(NCc2nnc(SCC(=O)NCc3ccco3)n2-c2ccccc2OC)cc1`, the “lipid storage change, negative = inhibition” value was 4.09% (inactive) and the cell number change came to 13.6%.
Turning to `COc1ccc(CC(=O)Nc2ccc(/C(C)=N\NC(=O)c3ccc(Br)o3)cc2)cc1`, the compound was classed as inactive and the cell number change was 2.49%.
`Cc1cc(NC(=O)c2cccc(F)c2)no1`: the “lipid storage change, negative = inhibition” value was -3.93% (inactive) and the cell number change is 9.9%.
Consider `Cn1cnnc1SCCNS(=O)(=O)c1cccc([N+](=O)[O-])c1`, for which the “lipid storage change, negative = inhibition” value was 20.2% (inactive) and the cell number change is 3.23%.
Regarding `Cc1cc(C)c(NC(=O)c2cc(C(=O)O)ccc2C(=O)O)c([N+](=O)[O-])c1`, the “lipid storage change, negative = inhibition” value is 2.67% (inactive) and the cell number change was 2.4%.
`CC(C)C[C@@H](CSc1ccc(Br)cc1)N1CCN(C)CCC1=O`: the “lipid storage change, negative = inhibition” value is 14.2% (inactive) and the cell number change is -4.06%.
`CCOc1ccc(S(=O)(=O)NCc2csc(C)n2)cc1`: the result was inactive.
Consider `O=C(NC1CCN(C(=O)Nc2ccc(F)cc2)CC1)c1ccccc1F`, for which the Potency is 6.51 µM (active).
Turning to `CCCn1c(SCC(=O)NC2CC2)nnc1-c1cccs1`, the “lipid storage change, negative = inhibition” value was -14.1% (inactive) and the cell number change is 9.09%.
In the case of `CN(C)C(=O)NC(Nc1ccc(Cl)cc1Cl)C(Cl)(Cl)Cl` (centres undefined), the compound was called inactive.
As to `Cc1cc(C)n(-c2cc(N3CCOCC3)ncn2)n1`, the “lipid storage change, negative = inhibition” value was 9.99% (inactive) and the cell number change is -1.49%.
As for `CCOC(=O)C1=C(COC(=O)/C=C/c2cc(OC)c(OC)c(OC)c2)NC(=O)NC1C` (centres undefined), the Potency is 18.4 µM (active) and the cell number change was determined as 4.86%.
